Results filed as inconclusive are left out. Calls of active or inactive are those of the source. The call rests on the fitted dose curve; in most records, active means well fitted curve in the direction sought with a large enough effect; inconclusive means small, poorly fitted or top-dose-only effect, or another doubt; inactive means no such curve, though single readings can be large; an effect the other way counts as inactive or inconclusive.
Potency means the concentration at half of the fitted maximal effect.

The nature of one assay: qHTS for Activators of Parkin Expression: LOPAC Validation Assay (NLuc Reporter) (AID 720572;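 on activation: 0% = DMSO and 100% = positive control compound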). The note with it: Parkin promoter NanoLuc reporter cells, luminescence; series mostly up to 46.1 µM; activation: at the top concentration. The method in brief:
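Neuronal line stably carrying a FLuc/NLuc coincidence reporter under the Parkin promoter, seeded 24 h, then dosed in 7-point series for 24 h at 37 C. NLuc luminescence read after FLuc; normalized to DMSO and positive control (100%).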
Background: Quantitative high-throughput screening tests each substance at several concentrations.
On to `CC(=O)/C(C)=N/O`, for which the “activation” value was -1.9% (inactive).

For `C=CCN1CCc2c(cc(O)c(O)c2Br)[C@@H](c2ccccc2)C1`, the “activation” value is 16.4% (inactive).

For `CN(CC[C@@H](Oc1ccc(C(F)(F)F)cc1)c1ccccc1)CC(=O)O`, the “activation” value is 0.0377% (inactive).

For the compound `O=C(O)/C=C/c1ccc(O)c(O)c1`, the “activation” value was -1.93% (inactive).

Consider `C=CCn1c(=O)c2c(nc(-c3ccc(S(=O)(=O)O)cc3)n2C)n(C)c1=O`, for which the “activation” value is 1.39% (inactive).

On to `CC1CCN(CC[C@H]2CCCN2S(=O)(=O)c2cccc(O)c2)CC1`, for which the “activation” value was -1.15% (inactive).

Regarding `OC[C@H]1O[C@@H](n2cnc3cncnc32)[C@H](O)[C@@H]1O`, the “activation” value is -1.59% (inactive).

Regarding `CC(=O)NNC(=O)N1Cc2ccccc2Oc2ccc(Cl)cc21`, the “activation” value is 6.51% (inactive).

Turning to `CCCCCCC/C=C\CCCCCCCCC(=O)O`, the “activation” value is 12.4% (inactive).

As for `COc1cc(/C=C(\C#N)C(=O)c2ccc(O)c(O)c2)cc(I)c1O`, the “activation” value was 15.3% (inactive).

For the compound `CCN(CC)CCCCCCCCOC(=O)c1cc(OC)c(OC)c(OC)c1`, the “activation” value is 0.104% (inactive).

On to `CC(=O)NCCc1c[nH]c2ccc(O)cc12`, for which the “activation” value was 2.89% (inactive).

Consider `O=C(O)/C=C/c1cnc[nH]1`, for which the “activation” value is 2.23% (inactive).

Consider `OC[C@H]1NC[C@@H](O)[C@@H]1O`, for which the “activation” value was -0.225% (inactive).

Turning to `Cc1ccc2c(c1)C(N1CCN(C)CC1)=Nc1cccnc1N2`, the “activation” value was 3.82% (inactive).

As to `O=C(N[C@@H](Cc1ccccc1)C(=O)CCl)OCc1ccccc1`, the “activation” value was -26.9% (inactive).

Take `Nc1ncnc2c1nc(Br)n2C1OC2COP(=O)(O)O[C@@H]2C1O` (stereo partly specified): the “activation” value is 5.85% (inactive).

With `N[C@@H](CS(=O)O)C(=O)O`, the “activation” value is -3.95% (inactive).

On to `CCC(=O)N1CCN(C(=O)c2ccccc2)CC1`, for which the “activation” value was -0.35% (inactive).

Consider `Cc1ccc([N+](=O)[O-])cc1S(=O)(=O)N(C)C`, for which the “activation” value is -1.45% (inactive).

On to `OC[C@H]1O[C@H](n2cnc3c(N[C@H]4CCC[C@@H]4O)ncnc32)[C@H](O)[C@@H]1O`, for which the “activation” value was -2.44% (inactive).

Turning to `COc1ccccc1N1CCN(CCCNc2c(C)c(=O)n(C)c(=O)n2C)CC1`, the “activation” value was -3.12% (inactive).

`CCCCCCCCCCCCCCCCCCOC[C@H](COP(=O)([O-])OCC[N+](C)(C)C)OC`: the “activation” value is -23.2% (inactive).

Turning to `COc1cccc(OC)c1OCCNCC1CSc2ccccc2O1` (stereo unspecified), the “activation” value was -5.72% (inactive).

In the case of `CC[n+]1c(/C=C/C=C2/N(C)c3ccccc3C2(C)C)sc2ccccc21`, the “activation” value is -28.4% (inactive).

In the case of `CCCn1c(=O)c2[nH]c(C3CCCC3)nc2n(CCC)c1=O`, the “activation” value was 4.37% (inactive).

For the compound `CN(C)CCCc1cc(C(=O)Nc2ccc(-c3ccncc3)cc2)ccc1O`, the “activation” value is 6.9% (inactive).

With `CC(N)(C(=O)O)c1ccc(C(=O)O)cc1` (stereo unspecified), the “activation” value was -3.41% (inactive).

As to `C[N+](C)(C)CC=O`, the “activation” value is -4.45% (inactive).

For the compound `CC(=O)O[C@H]1CC2(C)[C@@H](C[C@@H](O)[C@H]3[C@@]4(C)CC[C@@H](O)[C@@H](C)[C@@H]4CC[C@@]32C)C1=C(CCC=C(C)C)C(=O)O` (stereo partly specified), the “activation” value was 16.9% (inactive).

As for `Cc1cc2c(cc1Cl)N(C(=O)Nc1ccnc3ccccc13)CC2`, the “activation” value is -3.09% (inactive).

With `CC(N)(Cc1ccc(O)c(O)c1)C(=O)O` (stereo unspecified), the “activation” value was 6.12% (inactive).

As to `CCn1c(=O)[nH]c2cc(Cl)c(Cl)cc21`, the “activation” value is 20.4% (inactive).

For `CC[C@H](NC(=O)c1c(C)c(-c2ccccc2)nc2ccccc12)c1ccccc1`, the “activation” value was -2.92% (inactive).

For `CCCCCCCCCC(=O)NC(CN1CCOCC1)[C@H](O)c1ccccc1` (stereo partly specified), the “activation” value was -11.3% (inactive).

As to `O=C1Cc2c([nH]c3ccc(Br)cc23)-c2ccccc2N1`, the Potency is 5.8 µM (active).

In the case of `NC1CCN(O)C1=O` (stereo unspecified), the “activation” value was 4.07% (inactive).

`NC1(C(=O)O)CC1`: the “activation” value is -1.63% (inactive).

Another assay is described as follows: qHTS for Activators of Parkin Expression: LOPAC Validation Assay (FLuc Reporter) (AID 720573;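 on activation: 0% = DMSO and 100% = positive control compounds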). The following applies: Cell line, PRKN promoter firefly luciferase reporter; series mostly up to 46.1 µM; activation: at the top concentration. Put shortly:
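A neuronal cell line harbouring FLuc and NLuc reporters behind the Parkin promoter was exposed to compounds for 24 h. Firefly luciferase signal, measured after 10 min with detection reagent, was scaled to DMSO and positive-control wells.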
Consider `CC(=O)/C(C)=N/O`, for which the “activation” value is -8.26% (inactive).

`C=CCN1CCc2c(cc(O)c(O)c2Br)[C@@H](c2ccccc2)C1`: the “activation” value was 0.468% (inactive).

Consider `CN(CC[C@@H](Oc1ccc(C(F)(F)F)cc1)c1ccccc1)CC(=O)O`, for which the “activation” value was -10.8% (inactive).

On to `O=C(O)/C=C/c1ccc(O)c(O)c1`, for which the “activation” value was -3.05% (inactive).

With `C=CCn1c(=O)c2c(nc(-c3ccc(S(=O)(=O)O)cc3)n2C)n(C)c1=O`, the “activation” value is 6.2% (inactive).

For the compound `CC1CCN(CC[C@H]2CCCN2S(=O)(=O)c2cccc(O)c2)CC1`, the “activation” value was 3.47% (inactive).

With `OC[C@H]1O[C@@H](n2cnc3cncnc32)[C@H](O)[C@@H]1O`, the “activation” value is -2.9% (inactive).

As for `CC(=O)NNC(=O)N1Cc2ccccc2Oc2ccc(Cl)cc21`, the “activation” value was 3.93% (inactive).

Consider `CCCCCCC/C=C\CCCCCCCCC(=O)O`, for which the “activation” value was -14.7% (inactive).

For the compound `COc1cc(/C=C(\C#N)C(=O)c2ccc(O)c(O)c2)cc(I)c1O`, the “activation” value is -5.6% (inactive).

As to `CCN(CC)CCCCCCCCOC(=O)c1cc(OC)c(OC)c(OC)c1`, the “activation” value is -1.21% (inactive).

Consider `CC(=O)NCCc1c[nH]c2ccc(O)cc12`, for which the “activation” value is -9.28% (inactive).

Turning to `O=C(O)/C=C/c1cnc[nH]1`, the “activation” value was 0.824% (inactive).

As for `OC[C@H]1NC[C@@H](O)[C@@H]1O`, the “activation” value is -2.49% (inactive).

Consider `Cc1ccc2c(c1)C(N1CCN(C)CC1)=Nc1cccnc1N2`, for which the “activation” value is -0.314% (inactive).

For `O=C(N[C@@H](Cc1ccccc1)C(=O)CCl)OCc1ccccc1`, the “activation” value was -49.3% (inactive).

Consider `Nc1ncnc2c1nc(Br)n2C1OC2COP(=O)(O)O[C@@H]2C1O` (stereo partly specified), for which the “activation” value was 3.62% (inactive).

With `N[C@@H](CS(=O)O)C(=O)O`, the “activation” value was -3.91% (inactive).

On to `CCC(=O)N1CCN(C(=O)c2ccccc2)CC1`, for which the “activation” value was -2.79% (inactive).

In the case of `Cc1ccc([N+](=O)[O-])cc1S(=O)(=O)N(C)C`, the “activation” value is -7.45% (inactive).

On to `OC[C@H]1O[C@H](n2cnc3c(N[C@H]4CCC[C@@H]4O)ncnc32)[C@H](O)[C@@H]1O`, for which the “activation” value was -2.32% (inactive).

With `COc1ccccc1N1CCN(CCCNc2c(C)c(=O)n(C)c(=O)n2C)CC1`, the “activation” value was 2.47% (inactive).

As for `CCCCCCCCCCCCCCCCCCOC[C@H](COP(=O)([O-])OCC[N+](C)(C)C)OC`, the “activation” value was -48.2% (inactive).

Consider `COc1cccc(OC)c1OCCNCC1CSc2ccccc2O1` (stereo unspecified), for which the “activation” value was -7.55% (inactive).

Turning to `CC[n+]1c(/C=C/C=C2/N(C)c3ccccc3C2(C)C)sc2ccccc21`, the “activation” value was -49.1% (inactive).

For `CCCn1c(=O)c2[nH]c(C3CCCC3)nc2n(CCC)c1=O`, the “activation” value is -0.79% (inactive).

`CN(C)CCCc1cc(C(=O)Nc2ccc(-c3ccncc3)cc2)ccc1O`: the “activation” value is -6.39% (inactive).

Turning to `CC(N)(C(=O)O)c1ccc(C(=O)O)cc1` (stereo unspecified), the “activation” value was 6.34% (inactive).

For `C[N+](C)(C)CC=O`, the “activation” value was -5.13% (inactive).

For `CC(=O)O[C@H]1CC2(C)[C@@H](C[C@@H](O)[C@H]3[C@@]4(C)CC[C@@H](O)[C@@H](C)[C@@H]4CC[C@@]32C)C1=C(CCC=C(C)C)C(=O)O` (stereo partly specified), the “activation” value was -1.16% (inactive).

As for `Cc1cc2c(cc1Cl)N(C(=O)Nc1ccnc3ccccc13)CC2`, the “activation” value is -8.13% (inactive).

For the compound `CC(N)(Cc1ccc(O)c(O)c1)C(=O)O` (stereo unspecified), the “activation” value is 2.59% (inactive).

Turning to `CCn1c(=O)[nH]c2cc(Cl)c(Cl)cc21`, the “activation” value was 9.47% (inactive).

Take `CC[C@H](NC(=O)c1c(C)c(-c2ccccc2)nc2ccccc12)c1ccccc1`: the “activation” value was -13.7% (inactive).

On to `CCCCCCCCCC(=O)NC(CN1CCOCC1)[C@H](O)c1ccccc1` (stereo partly specified), for which the “activation” value is -16.5% (inactive).

`O=C1Cc2c([nH]c3ccc(Br)cc23)-c2ccccc2N1`: the Potency was 2.59 µM (active).

For the compound `NC1CCN(O)C1=O` (stereo unspecified), the “activation” value was -6.59% (inactive).

With `NC1(C(=O)O)CC1`, the “activation” value is -9.42% (inactive).
